# Test results taken from PubChem BioAssay (NCI).
# Several values for one entry are separate records, joined by “and”; a condition that tells them apart may be missing. Equal entries are not always repeated. The panel holds about 83,000 compounds, 20% with a hit somewhere; the sample as a whole holds those more often.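 Cell lines were cultured in 96-well plates, exposed to a single compound concentration, and assessed for percent growth 48 hours later.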 Activity calls are given as the source filed them. Rule for the calls: active = growth percent below 10; inactive = the rest.
# System: MDA-MB-468 breast
# Experiment: NCI-60 one-dose screen, 48 h (100 = growth as untreated, 0 = no growth, -100 = all killed)
# Conditions: 10 µM unless noted
row,SMILES,growth
1,C=C1C(=O)O[C@H]2[C@H]1CC/C(COC(=O)NCCCCCCCCNC(=O)OC/C1=C/CC[C@@]3(C)O[C@H]3[C@H]3OC(=O)C(=C)[C@@H]3CC1)=C\CC[C@@]1(C)O[C@@H]21,-46.1% (active)
2,CC1=NN(c2ccccc2Cl)C(=O)/C1=C\c1cn(S(=O)(=O)c2ccc(C)cc2)c2ccccc12,119% (inactive)
3,Cc1ccccc1NC(=O)c1cc2ccccc2cc1O,79.5% (inactive)
4,C=CCSc1nnc(COc2ccc3c(C)c(Cc4ccccc4)c(=O)oc3c2C)o1,113% (inactive)
5,O=c1c2cc(F)cc(Cl)c2sc2c(NCCCNCCO)nc3ccccc3c12,78.2% (inactive)
6,CC(=O)c1cccc(N(C)S(=O)(=O)c2ccc(C)cc2)c1,111% (inactive)
7,Nc1c(C(=O)Nc2ccccc2Cl)sc2nc3c(cc12)CN(Cc1ccccc1)CC3,102% (inactive)
8,O=C(Nc1ccccc1)Nc1ccc(C(=O)/C=C/c2ccc(N3CCCC3)cc2)cc1,17.3% (inactive)
9,O=S=Nc1ccc([N+](=O)[O-])cc1,103% (inactive)
10,Cc1cc(N2CCSCC2)nc(NC2CCCC(Nc3ccnc4cc(Cl)ccc34)C2)n1 (stereo not given),-43.7% (active)
11,Nc1cc2c(cc1N)-c1ccccc1C2,89.4% (inactive) and 97.8% (inactive)
12,COc1cccc(NC(=O)c2sc3nc4c(cc3c2N)CCCC4)c1,9.67% (active)
13,NNC(=O)N/N=C1\C(=O)N(c2nccs2)C(=O)C(=O)C1c1nc2ccccc2s1 (stereo not given),106% (inactive)
14,CCCCCN(CCCCC)CC(O)c1cc2c(c3ccccc13)CCCC2 (stereo not given),72.1% (inactive) and 81.2% (inactive)
15,C=C1C(=O)O[C@H]2[C@H]1CC/C(COC(=O)/C=C\C(=O)O)=C\CC[C@@]1(C)O[C@@H]21,110% (inactive)
16,COc1ccc(-c2nnc(SCC(=O)Nc3ccc(/C(C)=N\O)cc3)n2-c2ccccc2)cc1OC,78.5% (inactive)
17,CC12CCCC(CC(=O)c3[nH]c4ccccc4c31)C2 (stereo not given),-47.5% (active)
18,Cc1ccc(OCCOCCOCCOc2ccc(C)n(O)c2=S)c(=S)n1O,12.1% (inactive)
19,O=C1CCCc2nc3sc4c(=O)n(-c5ccccc5Cl)nnc4c3cc21,85.9% (inactive)
20,C[C@@H](Oc1cc(-c2cnn(C3CC4(CCNCC4)C3)c2)cnc1N)c1c(F)ccc(Cl)c1Cl,-53.3% (active)

row,SMILES,growth
1,CN(C)c1ccc(C(c2ccccc2)c2ccc(N(C)C)cc2)cc1,103% (inactive)
2,COc1cc(Nc2ncccc2C(=O)NCc2cn(Cc3cccc(Oc4ccccc4)c3)nn2)cc(OC)c1,18.6% (inactive)
3,COc1ccc(-c2cc(-c3cccc(Cl)c3)c(C#N)c(=O)[nH]2)c(OC)c1,113% (inactive)
4,COc1ccc(OCC(CO)N2CCN(c3ccccc3)CC2)cc1 (stereo not given),99.6% (inactive)
5,COc1cc(C2CC(c3ccccc3)=NN2C=O)ccc1Oc1ccnc2cc(Cl)ccc12 (stereo not given),16.5% (inactive)
6,COC(=O)c1ccc2[nH]c(O)c(C(=Nc3ccc(N(C)C(=O)CN4CCN(C)CC4)cc3)c3ccccc3)c2c1,52.3% (inactive)
7,COc1cccc(-c2nn(-c3ccccc3)cc2-c2ccnc(NCCCNS(=O)(=O)c3ccc(Cl)cc3)c2)c1,25.6% (inactive)
8,CCOC(=O)[C@@H]1CSC(CC)=C(C(=O)O)N1,113% (inactive)
9,O=[N+]([O-])c1ccc(S(=O)Cc2ccccc2)c([N+](=O)[O-])c1 (stereo not given),-56% (active) and -64.1% (active)
10,O=C(NCCCNc1cc(-c2cn(-c3ccccc3)nc2-c2cccc(O)c2)ccn1)c1ccccc1,-61% (active)
11,N#CCCN1C/C(=C/c2ccc(Br)cc2)C(=O)/C(=C/c2ccc(Br)cc2)C1,-71.3% (active)
12,C#Cc1ccc(-n2c(/C=C/c3ccc4ccccc4c3)nc3ncccc3c2=O)cc1,-16.1% (active)
13,CCN(CC)CC(O)CNc1c2ccc([N+](=O)[O-])cc2nc2cc(OC)c(OC)cc12 (stereo not given),-44.5% (active)
14,O=C(CCN1CCCC1)Nc1ccc2c(NCCc3ccccc3)c3ccccc3nc2c1,-40.8% (active)
15,C[C@H]1[C@H](C)CC[C@]2(C(=O)O)CC[C@]3(C)C(=CC[C@@H]4[C@@]5(C)C[C@@H](Cc6cn([C@@H]7O[C@H](CO)[C@@H](O)[C@H](O)[C@H]7O)nn6)[C@H](O)C(C)(C)[C@@H]5CC[C@]43C)[C@H]12,94.1% (inactive)
16,O=C(N/N=C/c1c(Cl)cccc1Cl)c1cccnc1Nc1cccc(C(F)(F)F)c1,26.6% (inactive)
17,COC(=O)c1nc(N)nc(C(=O)OC)c1C(=O)c1ccc(F)cc1,101% (inactive)
18,COc1cc(-c2nnc(SCc3ccc(O)c4ncccc34)n2-c2ccccc2)cc(OC)c1OC,-10.1% (active)
19,CNc1ccccc1C(=O)N/N=C/C=C/c1ccccc1,19.8% (inactive)
20,FC(F)(F)c1ccc2nc(-c3nc(-c4ccccc4)n4ccccc34)[nH]c2c1,83.4% (inactive)
